Source: PubChem (NMMLSC)
LAP4-GFP MLPCN: alters LAP4-GFP fluorescence in TOR pathway yeast screen; S. cerevisiae LAP4-GFP multiplex, flow cytometry GFP, 3 h; median GFP as percent of DMSO wells; GFP response vs DMSO, % at 10 µM; hit rate 0.34% among 320,000; AID 2023;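 active means GFP response vs DMSO above a set limit, about the screen mean plus 3 SD, cut at about 150% in these data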
MEP2 TOR yeast: yeast TOR pathway MEP2-GFP modulation; S. cerevisiae MEP2-GFP strain, flow cytometry GFP, 3 h; 100% = DMSO control level; GFP response vs DMSO, % at 10 µM; hit rate 0.51% among 330,000;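 active means GFP response versus DMSO above a set limit, roughly screen mean plus 3 SD, cut at about 180% in these data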;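 further: median GFP fluorescence of the barcode-gated MEP2-GFP cells per well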
AGP1-GFP MLPCN: modulators of TOR pathway AGP1-GFP in S. cerevisiae. AID 2066. hit rate 0.02% among 320,000. S. cerevisiae AGP1-GFP multiplex flow cytometry, 3 h; GFP as percent of DMSO wells. GFP response vs DMSO, % at 10 µM;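 active means GFP response relative to DMSO above a set limit, near screen average plus 3 SD, cut at about 150% in these data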;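 further: median GFP channel fluorescence of the gated AGP1 strain per well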
CIT2 TOR yeast: yeast TOR pathway CIT2-GFP modulation. S. cerevisiae CIT2-GFP strain, flow cytometry, 3 h; 100 means same as DMSO wells. hit rate 0.065% among 320,000. GFP response vs DMSO, % at 10 µM. AID 2029;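 active means GFP response relative to DMSO above a set limit, near the screen mean plus 3 SD, cut at about 150% in these data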;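 further: ratio of well median GFP fluorescence to mean of DMSO wells on the plate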
RPL19A TOR yeast: alters RPL19A-GFP fluorescence in TOR pathway yeast screen; S. cerevisiae RPL19A-GFP strain, flow cytometry, 3 h; active compounds read low; percent response vs DMSO, % at 10 µM; hit rate 0.3% among 330,000;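 active means percent response vs DMSO below 50%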;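 further: median channel GFP fluorescence of the barcoded RPL19A-GFP strain; lower means less RPL19A-GFP as with rapamycin TOR inhibition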
LAP4-GFP pick2: second confirmation of modulators of TOR reporter LAP4-GFP in yeast. shares compounds with LAP4-GFP MLPCN. S. cerevisiae LAP4-GFP strain, flow cytometry GFP, 3 h. GFP response vs DMSO, % at 10 µM. hit rate 20% among 590. AID 2621;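 active means GFP signal as percent of the solvent control above about 150%, meaning raised reporter expression, limit read from the data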
MEP2 cherry2: second confirmation of modulators of TOR reporter MEP2-GFP in yeast; shares compounds with LAP4-GFP MLPCN; S. cerevisiae MEP2-GFP strain, flow cytometry GFP, 3 h; GFP response vs DMSO, % at 10 µM; hit rate 10% among 590; AID 2622;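 active means GFP signal above 150% of the solvent control wells, that is a rise of more than half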;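 further: median channel GFP fluorescence of all gated yeast cells per well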
RPL19A-GFP pick2: reconfirmed modulator of RPL19A-GFP TOR reporter in yeast. S. cerevisiae RPL19A-GFP strain, flow cytometry GFP, 3 h; active compounds read low; 100% means same as DMSO wells. hit rate 3% among 590. shares compounds with LAP4-GFP MLPCN. GFP response vs DMSO, % at 10 µM. AID 2623;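 active means under 65% GFP response relative to DMSO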;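 further: median GFP channel fluorescence per well over the all cells gate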
CIT2 GFP CP2: reconfirmed modulator of CIT2-GFP TOR reporter in yeast; shares compounds with LAP4-GFP MLPCN; S. cerevisiae CIT2-GFP strain, flow cytometry GFP, 3 h; DMSO control wells read 100%; GFP response vs DMSO, % at 10 µM; hit rate 8% among 590;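 active means GFP response vs DMSO above about 150%, limit read from the data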;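 further: median green fluorescence per well over all gated yeast cells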
AGP1 GFP CP2: reconfirmed modulator of AGP1-GFP TOR reporter in yeast; shares compounds with LAP4-GFP MLPCN; S. cerevisiae AGP1-GFP strain, flow cytometry GFP, 3 h; percent response vs DMSO, % at 10 µM; 590 tested, under 10 active;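 active means over 150 percent of DMSO response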;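 further: median GFP channel fluorescence over all cells without mother daughter split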
Yeast autofluor: compound is autofluorescent in yeast s288c cells | fluorescence change (kMESF span) at 33 µM | S. cerevisiae s288c, 520 nm autofluorescence, flow cytometry, 3 h; active compounds read high; zero means same as solvent-only cells | shares compounds with LAP4-GFP MLPCN | AID 2757 | 610 tested, under 10 active;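 active means fluorescence span over the dose series, or activity score, above about 33, limit read from the data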
A number is an active result; – = inactive; · = no result shown. A selection: hits, their analogues and other compounds. The true share with any hit is near 0.89%.

SMILES	LAP4-GFP MLPCN	MEP2 TOR yeast	AGP1-GFP MLPCN	CIT2 TOR yeast	RPL19A TOR yeast	LAP4-GFP pick2	MEP2 cherry2	RPL19A-GFP pick2	CIT2 GFP CP2	AGP1 GFP CP2	Yeast autofluor
Cn1c(N)c(Sc2ccc([N+](=O)[O-])cc2)c(=O)n(C)c1=O	–	–	–	–	–	·	·	·	·	·	·
CCc1nnc(NC(=O)c2ccc(S(=O)(=O)N3CCCC(C)C3)cc2)s1 (stereo not given)	–	–	–	–	–	·	·	·	·	·	·
N#C/C(=C/c1ccc(N2CCCCC2)o1)c1cccc(F)c1	151.6	–	–	–	–	–	–	–	–	–	·
O=C(Oc1oc(-c2ccco2)nc1C=Nc1ccccc1)c1ccco1	203	–	–	–	–	·	·	·	·	·	–
O=C(O/N=C1/CCCc2occc21)c1ccc(Cl)cc1Cl	–	–	–	–	–	·	·	·	·	·	·
COc1ccc(C(c2c(C)[nH]n(C(N)=S)c2=O)C(C#N)C#N)cc1 (stereo not given)	335.3	–	–	–	–	·	·	·	·	·	–
CC1=NN(c2ccccc2)C(=O)/C1=C/c1c(C)[nH]n(-c2ccc(C)cc2)c1=O	–	–	–	–	–	–	–	–	–	–	·
Cc1cc(C)c(S(=O)(=O)ON2C(=O)c3ccccc3C2=O)cc1C	170.8	–	–	–	–	·	·	·	·	·	–
N#C/C(=C/c1ccc(N2CCCCCC2)o1)c1ccc(Cl)cc1	–	–	–	–	–	·	·	·	·	·	·
CC(OC(=O)C1CCCC1)C(=O)Nc1ccc(C(N)=O)cc1 (stereo not given)	–	–	–	–	–	·	·	·	·	·	·
CC(=O)c1cc2c(cc1NS(=O)(=O)c1ccccc1C)OCO2	–	–	–	–	–	·	·	·	·	·	·
CCOC(=O)NC(=O)c1cn(C(CC)CO)c(=O)[nH]c1=O (stereo not given)	–	–	–	–	–	·	·	·	·	·	·
CCOC(=O)c1ccc(NC(=O)NC2CC3CCC(C2)N3)cc1 (stereo not given)	–	–	–	–	–	·	·	·	·	·	·
CC(=O)NN1C(=O)/C(=C/c2ccc(Br)o2)SC1=S	–	187	–	–	–	·	·	·	·	·	–
CCOC(=O)c1cc2c(=O)n3cccc(C)c3nc2n(CC(C)C)c1=NC(=O)c1ccco1	–	–	–	–	–	·	·	·	·	·	·
COc1ccc(NC(=O)c2cc3ccccc3[nH]2)cc1	–	–	–	–	–	·	·	·	·	·	·
COc1ccc(/C=C2\C(=O)ON=C2c2ccccc2)cc1	168	–	–	–	–	160	–	–	–	–	–
Cc1cc(-c2cc(C(=O)NCc3ccccc3)on2)nc(S(C)(=O)=O)n1	–	–	–	–	–	–	–	–	–	–	·
Cc1ccnc(N(C(=O)Nc2ccccc2)C2=NCC(C)(C)S2)c1	–	–	–	–	–	·	·	·	·	·	·
CCc1ccc2c(c1)/C(=C/C(=O)c1cccs1)C(=O)N2	169.4	–	–	–	–	·	·	·	·	·	–
CCOc1ccc(CN2CCN(Cc3cc4ccccc4o3)CC2CCO)cc1 (stereo not given)	–	–	–	–	–	·	·	·	·	·	·
COc1ccc(CNC(=O)CN(C)S(=O)(=O)c2ccc(Br)s2)cc1	–	–	–	–	–	·	·	·	·	·	·
O=[N+]([O-])c1ccc(CNc2cccc(Cl)c2)s1	–	–	–	–	–	·	·	·	·	·	·
Cc1c(C)c2ccc(Oc3ccc([N+](=O)[O-])cc3C(F)(F)F)c(C)c2oc1=O	–	–	–	–	–	–	–	–	–	–	–
COc1cc(SSc2cc(OC)cc([N+](=O)[O-])c2N)c(N)c([N+](=O)[O-])c1	236	–	–	–	–	·	·	·	·	·	–
SMILES	LAP4-GFP MLPCN	MEP2 TOR yeast	AGP1-GFP MLPCN	CIT2 TOR yeast	RPL19A TOR yeast	LAP4-GFP pick2	MEP2 cherry2	RPL19A-GFP pick2	CIT2 GFP CP2	AGP1 GFP CP2	Yeast autofluor
C=C(CC[C@@H](O)C(C)(C)O)[C@H]1CC[C@]2(C)[C@@H]1CCC1[C@@]3(C)CCC(=O)C(C)(C)C3CC[C@]12C (stereo not given in full)	158	–	–	–	–	–	–	–	–	–	·
O=C(Nc1ncnc2sc3c(c12)CCCCC3)c1ccc(F)cc1	–	–	–	–	–	·	·	·	·	·	·
Cc1cc(C2CCCCC2)n(O)c(=O)c1	192	–	–	–	–	187	–	–	–	–	–
C#CCOCCOCCOCCNc1nc(N2CCN(C(=O)CCCCCCCCCCNC(=O)Cn3cc(CCCCCN)nn3)CC2)nc(N2CCN(C(=O)CCCCCCCCCCNC(=O)[C@H]([C@@H](C)CC)n3cc(CCCCN=C(N)N)nn3)CC2)n1	151.1	–	–	–	–	–	–	–	–	–	·
C#CCOCCOCCOCCNc1nc(N2CCN(C(=O)CCCCCCCCCCNC(=O)Cn3cc(C[C@@H](C)O)nn3)CC2)nc(N2CCN(C(=O)CCCCCCCCCCNC(=O)[C@H](CCCN=C(N)N)n3cc(C[C@@H](C)CC)nn3)CC2)n1	183.4	–	–	–	–	–	–	–	–	–	·
Brc1ccc(-c2ccc(C3Nc4cccc5cccc(c45)N3)o2)cc1	155	–	–	–	–	–	–	–	–	–	·
CC(=O)c1cc2c(cc1NC(=O)CSc1ccc(S(=O)(=O)N(C)C)cn1)OCO2	–	–	–	–	–	·	·	·	·	·	·
Cc1cc(C)c(C)c(S(=O)(=O)ON2C(=O)c3ccccc3C2=O)c1C	247.8	–	–	–	–	·	·	·	·	·	–
O=C(NCc1cccnc1)c1cc([N+](=O)[O-])ccc1N1CCOCC1	–	–	–	–	–	·	·	·	·	·	·
COc1ccc(NC(=O)/C(Cl)=C(/Cl)S(=O)Cc2ccccc2)cn1 (stereo not given)	288.2	–	–	–	–	·	·	·	·	·	–
O=C(Nc1nnc(-c2ccc(F)cc2)o1)c1cccc([N+](=O)[O-])c1	164	–	–	–	–	·	·	·	·	·	–
Cc1ccc(S(=O)(=O)N2CCOCC2)cc1NC(=O)COC(=O)c1cc[n+]([O-])cc1	–	–	–	–	–	·	·	·	·	·	·
COc1ccccc1NC1=C(Cl)C(=O)N(c2ccccc2)C1=O	–	–	–	–	–	·	·	·	·	·	–
CC(C)(C)NC(=O)[C@@H]1C[C@@H]2CCCC[C@@H]2CN1C[C@@H](O)[C@H](Cc1ccccc1)NC(=O)[C@H](CC(N)=O)NC(=O)c1ccc2ccccc2n1	–	–	–	–	–	–	–	–	–	–	·
Cc1cc(C)c2c(c1)/C(=C/C(=O)c1ccc(Br)s1)C(=O)N2	–	–	–	–	–	·	·	·	·	·	–
OCCC#Cc1c(-c2ccsc2)sc2ccccc12	159.2	–	–	–	–	–	–	–	–	–	·
Cc1ccc(/C=C/C(=O)c2ccccc(=O)c2O)c(C)c1	–	181	–	–	–	·	·	·	·	·	–
CC(=O)Oc1oc(-c2ccccc2)nc1C=Nc1ccccc1	–	–	–	–	–	·	·	·	·	·	–
Cc1nn(C)c(C)c1N1C(=O)c2cccc3c(Br)ccc(c23)C1=O	–	–	–	–	–	·	·	·	·	·	–
CC1CCN(S(=O)(=O)N2CCCC(C(=O)NCc3ccc(F)cc3)C2)CC1 (stereo not given)	–	–	–	–	–	–	–	–	–	–	·
